Source: PubChem BioAssay
Most compounds without a hit are left out; they make up all but 21% or so of the library.
HCV inh = inhibitors of hepatitis C virus infection; AID 651820; Huh7.5.1 HCVcc-Cre infection, luciferase reporter, 44 h; Potency, µM (titrated, usually from 41.8 µM), for inactives: at the highest dose activity change, negative = inhibition, actives largely listed as inhibitors; hit rate 3.4% among 340,000; note: potency is the fitted concentration of half-maximal effect; % is set by controls: 0 for no effect and ±100 for the full control effect
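Infectious HCV cell culture screen: compound-treated cells (1,000/well, pre-plated 4 h) are infected with HCVcc-Cre at roughly 0.5 moi and grown 44 h. Infection is quantified by luciferase signal after 15 min substrate incubation at room temperature.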
AMA1-RON2 inh = inhibitors of Plasmodium falciparum AMA1-RON2 interaction. AlphaScreen AMA1-biotinylated RON2 peptide binding. Potency, µM (top dose mostly 58.2 µM), without a hit: at the highest dose activity change, negative = inhibition, most hits filed as inhibitors. hit rate 0.2% among 360,000;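 note: potency is the fitted concentration of half-maximal effect; 0% = vehicle wells and -100% = peptide control; nearly all actives have a fitted effect of over 45% in size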
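AMA1 (3D7) with his tag at 25 nM final met compounds first, then biotinylated RON2 peptide at 25 nM; detection used donor plus acceptor beads, 10 µg/mL apiece, read by AlphaScreen after 30 min at room temperature.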
Shiga inhibitor = blocks Shiga toxin action in Vero cells | inhibition, % at 38.7 µM | hit rate 9.2% among 290,000 | Vero cells, Shiga toxin protein synthesis inhibition reporter; in the data active = inhibition mostly above about 28%, no sharp cut-off; inactive = mostly below about 43%; note: 0% is about no effect
CHX counter = counter-screen hit for Shiga toxin inhibitors, cycloheximide; AID 2314; hit rate 12% among 300,000; max response, %; cell reporter, cycloheximide protein synthesis inhibition counterscreen; in the data active = max response mostly above about 13%, no sharp cut-off; inactive = mostly below about 14%; note: read at 38.3 µM for the half of the compounds with a filed dose; 0% is about no effect
Pf growth 48h = P. falciparum growth inhibition at 48 hours (one generation); hit rate 5.9% among 310,000; P. falciparum luciferase growth in erythrocytes, 48 h; Potency, µM (titrated, usually from 28.7 µM), for inactives: at the highest dose activity change, negative = inhibition, usual class: inhibitors; note: potency is the fitted concentration of half-maximal effect; % is set by controls: 0 for no effect and ±100 for the full control effect
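Growth was read as firefly luciferase luminescence after a 48 h, 37 C, 5% CO2 exposure of compounds to reporter-bearing P. falciparum cultures (0.1% parasitemia, 2% hematocrit final) in Albumax-supplemented RPMI 1640.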
Pf growth 96h = inhibits malaria parasite growth, 96 h. P. falciparum luciferase reporter growth, 96 h. Potency, µM (highest dose often 28.7 µM), for the others: at the highest dose activity change, negative = inhibition, hits mostly inhibitors. hit rate 6.9% among 320,000. AID 504834; note: potency is the fitted concentration of half-maximal effect; % is set by controls: 0 for no effect and ±100 for the full control effect
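Infected RBCs, 2% Hct / 0.05% parasitemia final; luciferase-reporter P. falciparum; cpd 96 h, 37 C, 5% CO2; luciferase detection reagent; luminescence.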
Active calls of the source: *; i = inactive; ? = inconclusive; . = no result shown; [ ] = another dose, or the depositor's remark. Unless noted, calls come from the whole dose curve; as a rule, active = well fitted curve in the direction sought with a large enough effect; inconclusive = small, poorly fitted or top-dose-only effect, or another doubt; inactive = no such curve, though single readings can be large; an effect the other way counts as inactive or inconclusive.

SMILES	HCV inh	AMA1-RON2 inh	Shiga inhibitor	CHX counter	Pf growth 48h	Pf growth 96h
O=C(CN1C(=O)c2ccccc2C1=O)NCCc1c[nH]c2ccc(Cl)cc12	?	-8.8%	15.6	-3.1	-9.1%	?
COc1cccc(N2CCc3c(C)nc4ccc(Cl)cc4c32)c1	?	33.5%	-10.6	-3.7	13.1µM*	11.7µM*
COc1ccccc1-c1cc(C(=O)N2CCN(c3ccccc3)CC2)no1	8.8%	-7.0%	2.1	-2.0	10.9%	15.4%
CCOc1ccc2oc(C(=O)N(CCOC)c3c(N)n(CC(C)C)c(=O)[nH]c3=O)c(C)c2c1	-3.7%	10.3%[11.6 µM]	.	.	?	-27.3%
Cc1cc(N2CCN(S(=O)(=O)c3ccc(Cl)c(Cl)c3)CC2)c2ccccc2n1	11.2µM*	-3.7%	4.8	0.4	11.7µM*	1.1%
C=CCn1c(=N)n(CC(=O)c2cccc([N+](=O)[O-])c2)c2ccccc21	-6.1%	16.5%	20.3	19.9	?	?
CCCCNC(=O)c1ccc2nc(-c3ccco3)c(-c3ccco3)nc2c1	5.0%	-29.0%	15.3	-1.7	-12.9%	12.6%
CCOC(=O)c1c(NC(=O)COC(=O)c2ccccn2)sc(C)c1C	-20.7%	2.4%	.	.	-8.4%	50.0%
CCN(c1ccccc1)S(=O)(=O)c1cc(NC(=O)Nc2ccccc2C#N)ccc1Cl	?	-2.8%	-0.9	-5.4	?	?
CCn1nnc2sc3c(c2c1=O)CCC(C)C3 (stereo not drawn)	-5.9%	-10.6%	24.8	38.0*	51.8%	0.0%
Cc1nn(Cc2ccc(Cl)cc2Cl)c(C)c1NC(=O)c1sc2ccccc2c1Cl	-17.4%	-2.4%	-14.0	1.8	-17.0%	11.2%
COc1ccc2oc(=Nc3ccccc3)c(-c3nc4ccccc4[nH]3)cc2c1	3.3%	-3.1%	71.4*	58.8*	67.0%	48.6%
COc1cccc(OC)c1C1=CC(=O)C[C@H](c2ccc3c(c2)OCO3)C1	?	-29.6%	.	.	?	?
C[C@@H](NC(=O)c1[nH]cnc1C(=O)Nc1ccon1)c1ccccc1	-3.7%	143.9%	.	.	?	?
O=C(NCC(c1ccco1)N1CCCC1)c1cn(-c2ccccc2)nc1-c1ccc(F)cc1 (stereo not drawn)	?	-15.8%	.	.	?	8.28µM*
CCc1nnc(NC(=O)CSc2sc3c(O)cc(=O)[nH]c3c2C#N)s1	9.2%	10µM*	13.3	-4.5	25.7%	?
COc1cnc(-c2ccccc2)nc1OC	7.7%	-10.9%	70.3	20.6	37.8%	173.1%
Cc1ccc(NC(=O)CC2(CC(=O)O)CCCC2)c(C)c1	11.7%	7.8%	6.6	-4.6	2.6%[0.00184 µM]	4.15µM*
O=C(Nc1cc(=O)c2ccccc2o1)N1CCCCC1	-19.9%	-1.0%	10.6	10.9	4.65µM*	5.22µM*
CCCC(=O)Nc1ccc(Cl)c(NC(=O)c2cccc(OC)c2)c1	?	-8.7%	-10.6	7.7	-21.1%	-3.5%
COc1ccc(-n2nnnc2C2(C)CCC(=O)N2Cc2ccccc2)cc1 (stereo not drawn)	.	0.5%	.	.	.	.
CC(=O)Nc1ccc(NC(=O)CC2(CC(=O)N3CCOCC3)CCCC2)cc1	8.4%	16.2%	.	.	-3.9%	-17.6%
Cc1ccc(NC(=O)CN(C)S(=O)(=O)c2cccs2)c(Br)c1	-16.6%	3.9%	84.5*	35.9*	51.6%	-10.3%
Nn1c(SCC(=O)NC2CCCCC2)nnc1-c1ccccc1F	7.4%	-4.6%[11.6 µM]	.	.	-23.6%	-19.7%
Cc1cc(C)cc(NC(=O)c2ccc(S(=O)(=O)N(C)CC3CCCO3)cc2)c1 (stereo not drawn)	-19.7%	-0.7%	-4.6	-1.7	?	2.62µM*
SMILES	HCV inh	AMA1-RON2 inh	Shiga inhibitor	CHX counter	Pf growth 48h	Pf growth 96h
Cc1ccc(C(=O)NCc2ccco2)c(C)c1	26.4%	-0.9%	24.4	16.5	32.4%	11.7µM*
Brc1cc2c(cc1C1Nc3ccccc3C3C=CCC31)OCO2 (stereo not drawn)	-7.2%	-8.0%	-15.4	-0.5	?	6.8%
CCOc1ccccc1Nc1nc(-c2sc(NC(=O)c3ccco3)nc2C)cs1	?	5.4%	26.9	14.4	14.7µM*	2.33µM*
COc1cccc(NC(=O)COC(=O)COc2ccccc2[N+](=O)[O-])c1	-4.0%	6.4%	-10.7	-6.7	0.8%	-15.9%
CCCCN1C(=O)C(=O)NC[C@@H]1Cc1ccc(O)cc1	.	-5.5%	.	.	.	.
C/C(=N/OC(=O)c1ccccc1Br)c1ccc(C)cc1	-3.6%	13.1%	138.8*	66.2*	52.0%	-25.1%
Cc1ccc(-c2cc(C(=O)Nc3cc(C)on3)c3ccccc3n2)cc1	14.7%	-5.8%	15.6	3.1	?	104.2%
NC(=O)[C@H]1CC2(CC(c3cccc(NC(=O)[C@H]4CCC(=O)N4)c3)=NO2)CN1C(=O)CC(c1ccccc1)c1ccccc1 (stereo partly drawn)	16.7%	-2.5%	-3.9	-4.3	-39.2%	?
O=C(O)c1ccc(S(=O)(=O)c2ccc3c(c2)C(=O)N(NC(=O)c2cccnc2)C3=O)cc1	6.4%	-0.1%	17.2	23.6*	26.7%	-11.3%
C[C@H](CO)N1C[C@H](C)[C@@H](CN(C)Cc2cccnc2)Oc2ncc(-c3cccc(C#N)c3)cc2C1=O	.	8.1%	.	.	.	.
CCN(CC)CCCN(C(=O)c1cccs1)c1nc(-c2ccc(OC)cc2)cs1	11.2µM*	-26.2%	-5.0	9.4	13.1µM*	-28.3%
O=C1NCN(c2ccccc2)C12CCNCC2	6.3%	-8.7%	2.4	4.4	2.62µM*	?
COc1ccc(NC(=S)NC(=O)CC(C)C)c(OC)c1	?	4.8%	50.4*	20.7*	25.5%[5.75 µM]	i
CCN(CC)CCCN(C(=O)c1ccc(Br)cc1)c1nc(-c2ccc(OC)cc2)cs1	?	-24.2%	-2.0	-8.2	?	-28.4%
C=C(C)COc1ccc(-c2nc(N)ncc2-c2ccc(Cl)cc2)c(O)c1	?	-11.9%	-7.1	-2.0	13.1µM*	?
Cc1ccc(NC(C)C(=O)N/N=C/c2ccc([N+](=O)[O-])s2)cc1 (stereo not drawn)	?	-17.4%	-8.6	-1.4	?	14.7µM*
CCSc1ncc(/C=N/Nc2ccccc2)n1C	?	-15.4%	55.4*	29.2*	5.22µM*	2.62µM*
C#CCNC(=O)C[C@@H]1C[C@@]2(C(=O)OCC)CCCC=C2N(CCCCCCCC)C1=O	.	-12.7%	.	.	.	.
CN1C(=O)/C(=C\c2cccc(OCc3ccccc3)c2)SC1=S	9.8%	10.0%	5.2	-1.4	2.0%	6.5%
COC(=O)c1cc(S(=O)(=O)n2nc(C)cc2C)c(Cl)cc1Cl	19.3%	-3.7%	-9.8	1.2	14.2%	-7.5%
